This passage reports z-score and composite z-score results from PubChem BioAssay.

The source made the active and inactive calls. Unless noted, no rule for the calls is given here.

A short description of assay [1]: resazurin metabolic signal in HepG2 cells – cell-based, resazurin fluorescence, 24 h, PK04 Diversity Set, profiling panel (AID 1172). Also: test concentration not given here. Conditions: HepG2 viability, higher = more signal.
Assay [2] can be described thus: budding yeast growth changes without added modifier – OD600, strain BY4716, 24 h, basal condition, primary screen (AID 1173). Conditions: S. cerevisiae BY4716 growth, OD600, 24 h; higher = more signal, called active from +8 up or from −8 down.
Assay [3] in a line: viability profiling in MM1S myeloma cells – cell-based, resazurin fluorescence, basal, 24 h, PK04 Diversity Set, profiling panel (AID 1174). Also: test concentration not given here. Conditions: higher = more signal, called active from +8 up or from −8 down.
Assay [4] addresses Dihydroorotate dehydrogenase (quinone), mitochondrial (Plasmodium falciparum (isolate 3D7)) (UniProt Q08210). The assay can be described thus: inhibition of P. falciparum DHODH – biochemical, C-terminal His tag, absorbance 600 nm, primary screen (AID 1175).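 Also: recombinant parasite enzyme with a five histidine tag at its C terminus; test concentration not given here.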 Conditions: PfDHODH enzyme, DCIP absorbance 600 nm; higher = more signal, called active from +8 up or from −8 down.
Assay [5] is described as follows: inhibition of PAO1 biofilm formation – strain PAO1, LB-PBS medium, absorbance 600 nm, primary screen (AID 1176). Also: test concentration not given here. Conditions: P. aeruginosa PAO1 growth/biofilm, A600, 12 h; higher = more signal.
A short description of assay [6]: growth modulation of vineyard yeast isolate – strain RM11-1a, OD600, basal, 24 h, primary screen (AID 1177).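 Also: cultures grown under basal conditions with no added stressor; test concentration not given here.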 The note with it: S. cerevisiae RM11-1a growth, OD600, 24 h; higher = more signal, called active from +8 up or from −8 down.
Assay [7] can be described thus: growth of efflux-deficient E. coli DRC39 – strain DRC39, OD650, 24 h, E. coli filamentation inducers, primary screen (AID 1178).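 Also: growth measured as culture turbidity by optical density at 650 nm; test concentration not given here.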 The note with it: E. coli DRC39 acrAB, higher = more signal, called active from +8 up or from −8 down.
Assay [8] can be described thus: growth of efflux-deficient E. coli DRC39 – strain DRC39, OD650, 48 h, E. coli filamentation inducers, primary screen (AID 1179).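 Also: screen aims at cell division blockers that make cells filament.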 The note with it: E. coli DRC39 delta-acrAB growth, higher = more signal, called active from +8 up or from −8 down.
Assay [9] is described as follows: viability profiling in RPMI8226 myeloma cells – cell-based, resazurin fluorescence, basal, 24 h, PK04 Diversity Set, profiling panel (AID 1180).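 Also: RPMI8826 multiple myeloma cell line at 5000 cells per well; test concentration not given here.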 Conditions: higher = more signal.
Assay [10] deals with E3 ubiquitin-protein ligase XIAP (Homo sapiens) (UniProt P98170). The assay can be described thus: small molecules binding XIAP protein – biophysical, small-molecule microarray, fluorescence 635 nm, primary screen (AID 1181).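 Also: score merges 667 nm emission and signal to noise over triplicate slides.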 Conditions: higher = more signal.
Chain of E3 ubiquitin-protein ligase XIAP (Homo sapiens) (P98170 whole entry, looked up): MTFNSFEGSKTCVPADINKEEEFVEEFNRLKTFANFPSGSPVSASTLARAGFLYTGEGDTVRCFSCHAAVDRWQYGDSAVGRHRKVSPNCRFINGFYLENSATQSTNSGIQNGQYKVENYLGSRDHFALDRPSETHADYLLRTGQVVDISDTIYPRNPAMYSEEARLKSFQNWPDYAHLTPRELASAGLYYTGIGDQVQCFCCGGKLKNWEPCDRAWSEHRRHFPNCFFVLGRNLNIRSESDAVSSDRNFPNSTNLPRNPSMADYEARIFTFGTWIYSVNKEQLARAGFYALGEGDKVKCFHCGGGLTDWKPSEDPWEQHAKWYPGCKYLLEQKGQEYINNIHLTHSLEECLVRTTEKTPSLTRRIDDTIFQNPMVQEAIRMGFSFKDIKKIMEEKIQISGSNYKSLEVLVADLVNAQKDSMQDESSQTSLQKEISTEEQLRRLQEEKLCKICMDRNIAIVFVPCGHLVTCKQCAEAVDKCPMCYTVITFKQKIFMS

Chain of Dihydroorotate dehydrogenase (quinone), mitochondrial (Plasmodium falciparum (isolate 3D7)) (Q08210 whole entry, looked up): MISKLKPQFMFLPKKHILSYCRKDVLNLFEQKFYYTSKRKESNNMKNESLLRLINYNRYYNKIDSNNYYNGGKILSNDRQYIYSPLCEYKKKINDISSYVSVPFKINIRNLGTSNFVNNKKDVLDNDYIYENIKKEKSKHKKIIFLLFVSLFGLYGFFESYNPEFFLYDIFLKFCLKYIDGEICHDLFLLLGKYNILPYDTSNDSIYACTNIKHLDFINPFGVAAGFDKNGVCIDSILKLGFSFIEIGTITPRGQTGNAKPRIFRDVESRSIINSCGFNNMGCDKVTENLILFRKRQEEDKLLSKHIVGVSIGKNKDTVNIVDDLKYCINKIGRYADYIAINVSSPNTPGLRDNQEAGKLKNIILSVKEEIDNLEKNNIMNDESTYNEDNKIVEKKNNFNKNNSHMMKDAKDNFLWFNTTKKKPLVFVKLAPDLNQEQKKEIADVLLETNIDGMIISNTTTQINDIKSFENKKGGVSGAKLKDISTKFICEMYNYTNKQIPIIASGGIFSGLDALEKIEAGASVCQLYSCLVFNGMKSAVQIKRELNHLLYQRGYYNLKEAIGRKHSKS

Regarding `C[C@@H](c1ccccc1)N1C(=O)[C@H]2[C@H]3[C@H](O)[C@H](O)CC(=NOCc4ccccc4)[C@@H]3CC[C@H]2C1=O`, the z-score was -0.511 in [1]; -0.123 (inactive) in assay [2]; -0.457 (inactive) in assay [3]; -0.0819 (inactive) in assay [5]; -0.183 (inactive) in assay [6]; -0.241 (inactive) in assay [7]. In addition, the values for the z-score in [8] and in [9] were -0.0934 (inactive) and -0.181, respectively. In addition, the composite z-score in assay [4] was 0.805 (inactive); in assay [10] it was -0.185.

For `COC(=O)[C@@H]1CC[C@H](C)[C@@H](c2ccc(Br)cc2)N1C[C@H](O)CN=[N+]=[N-]`, the z-score in assay [1] was -0.413; in [2], -6.28 (inactive); in [3], -0.666 (inactive); in [5] it was 1.09 (inactive); in assay [6], 0.347 (inactive); in [7], -0.78 (inactive). The figures for the z-score in assay [8] and in assay [9] were -1.18 (inactive) and 0.385, respectively. The composite z-score in assay [4] is 0.294 (inactive); in [10], -0.122.

Take `C#CCCCON=C1C[C@@H](O)[C@@H](O)[C@@H]2[C@@H]3C(=O)N([C@@H](C)c4ccccc4)C(=O)[C@@H]3CC[C@@H]12`: the z-score in assay [1] was -0.121; in assay [2] it was 0.858 (inactive); in assay [3], -0.521 (inactive); in [5], 0.237 (inactive); in [6], 0.604 (inactive); in assay [7], -0.612 (inactive). The results for the z-score in assay [8] and in assay [9] were -0.245 (inactive) and -0.245, respectively. In addition, the composite z-score in assay [4] was 0.579 (inactive); in assay [10] it was -0.124.

With `O=C1C=C[C@@H](O)[C@@H]2[C@@H]3C(=O)N(C4CCCCC4)C(=O)[C@@H]3CC[C@@H]12`, the z-score in [1] was -0.295; in assay [2], -1.28 (inactive); in [3], -1.45 (inactive); in assay [5], -0.601 (inactive); in [6], 0.246 (inactive); in assay [7], -0.292 (inactive). Further, the results for the z-score in assay [8] and in assay [9] were -0.191 (inactive) and -1.31, respectively. Besides, the composite z-score in assay [4] is -0.168 (inactive); in assay [10], -0.269.

Turning to `CC(C)(C)N1C(=O)[C@H]2[C@H]3[C@H](O)[C@H](O)CC(=NNC(=O)OCc4ccccc4)[C@H]3CC[C@H]2C1=O`, the z-score in assay [1] is -0.558; in assay [2], -4.15 (inactive); in assay [3], 0.0137 (inactive); in [5], 0.118 (inactive); in assay [6], -0.589 (inactive); in [7], 0.352 (inactive). The values for the z-score in [8] and in assay [9] were -0.645 (inactive) and -0.198, respectively. Moreover, the values for the composite z-score in [4] and in assay [10] were -2.25 (inactive) and 0.0282, respectively.

For `CC(=O)OC[C@H]1O[C@@H](ON=C(C)CCN2CCCCc3nc(C)c(C)cc32)[C@H](OC(C)=O)[C@@H](OC(C)=O)[C@@H]1OC(C)=O`, the z-score was -0.077 in assay [1]; -0.436 (inactive) in assay [2]; 0.382 (inactive) in assay [3]; -0.679 (inactive) in [5]; -1.15 (inactive) in assay [6]; -1.24 (inactive) in assay [7]. Also, the z-score was -0.816 (inactive) in assay [8] and -0.0356 in assay [9]. Besides, the composite z-score in assay [4] is -2.52 (inactive); in [10] it was 0.0899.

Take `CC(C)=NOC(C)CN1CCCc2nc(C)c(C)cc21` (stereo not given): the z-score in assay [1] is -0.249; in assay [2], -0.211 (inactive); in assay [3], -0.0014 (inactive); in [5], 0.854 (inactive); in assay [6], -0.0702 (inactive); in assay [7], 0.0251 (inactive). In addition, the z-score is -0.726 (inactive) in assay [8] and -0.572 in assay [9]. Besides, the composite z-score was 0.787 (inactive) in assay [4] and -0.0676 in [10].

Regarding `CO[C@@H]1COC(=O)[C@H](CCSC)NC(=O)CC=C[C@@H](C)COC(=O)[C@@H]2CCCN2C(=O)CC=C[C@H]1C`, the z-score in assay [1] was 0.64; in assay [2], -0.691 (inactive); in [3], 0.89 (inactive); in assay [5], -0.92 (inactive); in assay [6], -0.572 (inactive); in assay [7], -0.0629 (inactive). For the same compound, the z-score is -0.733 (inactive) in [8] and 0.652 in [9]. The composite z-score in assay [4] was -0.0517 (inactive); in assay [10] it was -0.0277.

`C=CC[C@@H]1C=C[C@H](ON=C2C[C@@H](O)[C@@H](O)[C@@H]3[C@@H]4C(=O)N(CC)C(=O)[C@@H]4CC[C@@H]23)[C@@H](CO)O1`: the z-score in assay [1] was -1.05; in [2], -0.099 (inactive); in [3] it was -0.415 (inactive); in assay [5], -0.0781 (inactive); in [6], -0.466 (inactive); in assay [7], -0.939 (inactive). Further, the z-score was -1.5 (inactive) in assay [8] and -0.216 in assay [9]. Further, the values for the composite z-score in assay [4] and in assay [10] were -2.18 (inactive) and -0.289, respectively.

On to `CC(C)CON=C1C[C@@H](O)[C@@H](O)[C@@H]2[C@@H]3C(=O)N([C@@H](C)c4ccccc4)C(=O)[C@@H]3CC[C@@H]12`, for which the z-score in assay [1] was -0.161; in assay [2] it was 0.221 (inactive); in [3] it was -0.827 (inactive); in assay [5], 1.6 (inactive); in assay [6], -0.251 (inactive); in assay [7], -0.286 (inactive). Also, the z-score in [8] was -0.112 (inactive); in assay [9], -0.534. Moreover, the results for the composite z-score in [4] and in assay [10] were 0.291 (inactive) and 0.209, respectively.

As for `C[C@@H]1CC[C@H]2C(=O)O[C@@H](COc3ccc(C(C)(C)C)cc3)CN2[C@H]1c1ccc(Br)cc1`, the z-score in assay [1] was 0.7; in assay [2] it was -0.481 (inactive); in [3], 0.385 (inactive); in [5], 0.11 (inactive); in assay [6], -0.0191 (inactive); in assay [7], -0.578 (inactive). Besides, the values for the z-score in assay [8] and in assay [9] were -0.423 (inactive) and 0.749, respectively. The figures for the composite z-score in assay [4] and in assay [10] were 0.444 (inactive) and -0.327, respectively.

Regarding `CCN1C(=O)[C@H]2[C@H]3[C@H](O)[C@H](O)CC(=NO[C@@H]4O[C@H](CO)[C@@H](O)[C@H](O)[C@H]4O)[C@H]3CC[C@H]2C1=O`, the z-score was -0.171 in assay [1]; -0.305 (inactive) in assay [2]; 0.298 (inactive) in assay [3]; 0.519 (inactive) in assay [5]; -0.782 (inactive) in assay [6]; -0.18 (inactive) in assay [7]. The z-score in assay [8] is -0.446 (inactive); in [9], 0.064. Besides, the composite z-score in [4] was -0.707 (inactive); in assay [10], -0.11.

For `CCN1C(=O)[C@H]2[C@H]3[C@H](O)[C@H](O)CC(=NOC(C)CN4CCCc5nc(C)c(C)cc54)[C@@H]3CC[C@H]2C1=O` (stereo not given in full), the z-score in assay [1] was -1.01; in [2], -0.0189 (inactive); in assay [3], -2 (inactive); in assay [5] it was -0.112 (inactive); in [6] it was 0.49 (inactive); in [7], 0.836 (inactive). The figures for the z-score in assay [8] and in assay [9] were 0.583 (inactive) and -2.01, respectively. The composite z-score in assay [4] is 0.988 (inactive); in assay [10] it was 0.109.
